About 14,000 (4.5%) of roughly 310,000 compounds showed an effect of 50% or more. Effects have a minus sign here. What follows is part of a selection rich in strong results, with near analogues and random picks from the rest.
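Further: peak tail current of the secondary pulse compared with the same well before compound.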

Chain of human ether-à-go-go-related gene (hERG) potassium channel (Q12809 whole entry, looked up): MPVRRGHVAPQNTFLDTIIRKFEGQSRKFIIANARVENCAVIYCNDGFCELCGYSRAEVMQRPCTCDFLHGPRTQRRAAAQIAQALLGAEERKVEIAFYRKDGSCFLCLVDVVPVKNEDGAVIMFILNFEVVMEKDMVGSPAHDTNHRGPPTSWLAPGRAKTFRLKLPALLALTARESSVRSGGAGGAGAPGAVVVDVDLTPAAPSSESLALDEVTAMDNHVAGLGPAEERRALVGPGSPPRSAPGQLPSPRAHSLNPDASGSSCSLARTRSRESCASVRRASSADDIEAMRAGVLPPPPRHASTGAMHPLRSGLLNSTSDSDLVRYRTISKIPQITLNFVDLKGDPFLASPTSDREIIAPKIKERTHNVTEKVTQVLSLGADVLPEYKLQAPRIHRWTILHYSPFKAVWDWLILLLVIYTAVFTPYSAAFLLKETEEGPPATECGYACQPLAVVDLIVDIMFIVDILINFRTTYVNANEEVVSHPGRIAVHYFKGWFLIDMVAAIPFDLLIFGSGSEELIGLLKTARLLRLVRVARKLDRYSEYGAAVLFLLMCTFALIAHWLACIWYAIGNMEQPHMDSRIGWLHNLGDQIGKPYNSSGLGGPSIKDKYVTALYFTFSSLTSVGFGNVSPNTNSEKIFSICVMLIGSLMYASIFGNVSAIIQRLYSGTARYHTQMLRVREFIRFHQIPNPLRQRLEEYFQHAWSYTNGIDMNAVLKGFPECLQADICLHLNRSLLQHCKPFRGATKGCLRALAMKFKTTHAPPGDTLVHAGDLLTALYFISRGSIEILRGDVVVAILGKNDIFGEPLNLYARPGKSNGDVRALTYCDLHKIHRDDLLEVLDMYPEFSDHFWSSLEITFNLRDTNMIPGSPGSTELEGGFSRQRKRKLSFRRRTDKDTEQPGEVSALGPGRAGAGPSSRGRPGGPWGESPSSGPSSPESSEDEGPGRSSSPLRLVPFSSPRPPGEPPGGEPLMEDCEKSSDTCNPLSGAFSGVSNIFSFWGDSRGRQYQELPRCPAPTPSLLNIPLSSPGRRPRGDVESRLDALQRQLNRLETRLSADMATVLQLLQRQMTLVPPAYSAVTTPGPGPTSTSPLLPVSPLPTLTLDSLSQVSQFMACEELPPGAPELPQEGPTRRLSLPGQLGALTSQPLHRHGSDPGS

This assay addresses human ether-à-go-go-related gene (hERG) potassium channel (human, UniProt Q12809). The experiment in a line: primary screen, population patch clamp on CHO cells stably expressing hERG; higher = less effect of the substance.
Regarding `Cl.O=C(c1ccccc1)N1CCN(CC(O)COc2cccc3ccccc23)CC1` (stereo not drawn), the “hERG current change (%, negative = inhibition) at 10uM” value came out at -28.1%. As for `COc1cccc(CN2CC(C(=O)NCCSc3nnnn3C)CCC2=O)c1` (stereo not drawn), the “hERG current change (%, negative = inhibition) at 10uM” value is on record as 18%. Next, `Cc1ccccc1C(=O)c1cccn1CC(=O)NCCC1=CCCCC1`: 20.5%; `COc1cc2cc(CN(Cc3cccnc3)C(=O)NCc3ccccc3)c(=O)[nH]c2cc1OC`: -12.6%. Next, `NC(=O)c1c(NC(=O)CSc2nc3c(c(C(F)(F)F)n2)CCc2ccccc2-3)sc2c1CCCC2`: -1.81%; `Cc1n[nH]c(C)c1S(=O)(=O)N1CCCC(C(=O)N2CCN(c3ccc(Cl)cc3)CC2)C1` (stereo not drawn): -75.1%; `Cc1cc(C)nc(N(C#N)CC(=O)c2ccccc2)n1`: -42.9%. Next, `O=C(c1ccco1)N1CCN(C(c2ccc(F)cc2)c2nnnn2CC2CCCO2)CC1` (stereo not drawn): -13.7%.

In the case of `O=C(O)c1ccccc1C(=O)c1ccc2c(c1)N(Cc1cccc(F)c1)C(=O)CO2`, the “hERG current change (%, negative = inhibition) at 10uM” value stood at -18.1%.

As for `CC(C)Cc1ccc(CN2CCC(n3nccc3NC(=O)C3CCCC3)CC2)cc1`, the “hERG current change (%, negative = inhibition) at 10uM” value is -72.4%. `CCC(C)(C)c1ccc(Oc2cccc(C(=O)O)c2)cc1`: the “hERG current change (%, negative = inhibition) at 10uM” value worked out at 11.5%. Next, `CN1C[C@H](CO)C[C@@H]2c3cccc4[nH]cc(c34)C[C@H]21`: -7.36%. Next, `[Br-].c1ccc(Cn2c(-c3ccccc3)c[n+]3c2SCCC3)cc1`: -70.9%. Next, `COc1ccccc1CCN1CCCC(CN(C)Cc2ccc(OCCO)cc2)C1` (stereo not drawn): -40.8%; `COc1cccc(OC)c1C(=O)N1CCN(Cc2ccccc2C)CC1`: -0.823%.

Consider `O=C(C1CC(=O)N(c2ccc3c(c2)OCCO3)C1)N1CCN(Cc2ccccc2)CC1` (stereo not drawn), for which the “hERG current change (%, negative = inhibition) at 10uM” value stood at 0.404%. The value for `Cc1ccc(-n2nc3c(=O)n(CCCC(=O)NCCN4CCN(C)CC4)nc(C)c3c2C)cc1` was 16.8%.

Consider `CC(C)c1csc2nc3n(c(=O)c12)CCCCC3`, for which the “hERG current change (%, negative = inhibition) at 10uM” value was determined as -10.7%. As to `CCOC(=O)c1ccc(NC(=O)NC2CC3CCC(C2)N3Cc2nnnn2Cc2ccco2)cc1` (stereo not drawn), the “hERG current change (%, negative = inhibition) at 10uM” value is listed as -21.1%. The value for `CC(NC(=O)NC1CCCCC1)C(c1cccs1)N1CCN(Cc2ccccc2)CC1` (stereo not drawn) was -56.7%; that for `CCc1cc(=O)oc2cc3occ(-c4ccc(OC)c(F)c4)c3cc12` was 2%; that for `O=C(CN1CCN(Cc2ccccc2)CC1)N/N=C\C=C/c1ccco1` was -26.9%. Next, `CC(=O)OCC[C@H](NS(=O)(=O)OCC(Cl)(Cl)Cl)c1ccccc1`: 1.61%; `CCOC(=O)C1CCN(S(=O)(=O)c2cc(C(=O)OC)n(C)c2)CC1`: -8.49%; `CC1CCN(S(=O)(=O)c2ccc3c(c2)N(CC(=O)NCCCN2CCCCC2C)C(=O)CS3)CC1` (stereo not drawn): 0.668%.

For the molecule `Cc1ccccc1C(=O)NC1CCN(Cc2nnnn2C2CCCC2)CC1`, the “hERG current change (%, negative = inhibition) at 10uM” value is 3.85%. The value for `COC(=O)CCCC(NC(=S)N1CC2C[C@@H](C1)Cn1c2cccc1=O)C(=O)OC` (stereo partly drawn) was 8.56%; that for `CC(C)[C@H](NC(=O)OCc1ccccc1)C(=O)OCC(=O)N1CCN(c2ccc(F)cc2)CC1` was -75.3%; that for `O=C(NCc1ccccc1)c1cccc(NS(=O)(=O)c2cccc3cccnc23)c1` was 6.09%. The value for `O=C(CSc1nnc(-c2ccccc2)c(-c2ccccc2)n1)NCc1ccco1` was -55.5%. Turning to `Cc1cc(C(=O)CSc2nc(N)cc(=O)[nH]2)c(C)n1-c1ccc(OC(F)F)cc1`, the “hERG current change (%, negative = inhibition) at 10uM” value came out at -1.41%. Consider `O=C(CCS(=O)(=O)c1ccc(F)cc1)Nc1nnc(-c2ccc(F)cc2)o1`, for which the “hERG current change (%, negative = inhibition) at 10uM” value is -10.7%.

Regarding `NC(=O)c1cccc([N+](=O)[O-])c1`, the “hERG current change (%, negative = inhibition) at 10uM” value is 5.64%. The value for `CC(C)(C)OC(=O)NCCc1nnc(S(=O)(=O)Cc2ccc(Cl)cc2Cl)o1` was -5.97%; that for `Cc1ccccc1C(=O)N1CCC(C(=O)Nc2ccccc2N2CCCC2)CC1` was -0.721%; that for `FC(F)(F)c1ccc(CNCCc2ccc3c(c2)OCO3)cc1.O=C(O)C(=O)O` was -60.3%. Next, `CC(C)(C)OC(=O)NCCCC[C@H](NC(=O)c1nc[nH]c1C(=O)NC(c1ccccc1)c1ccccc1)C(=O)OC(C)(C)C`: 8.48%; `CN1/C(=C/c2cccc[n+]2CCO)Sc2ccccc21.[I-]`: 12.4%. The value for `O=C(Nc1ccccc1N1CCCCC1)c1ccc(Cl)cc1` was 12.6%; that for `Cc1cc(C)c(C(CC(=O)c2cccs2)C(C#N)C#N)c(C)c1` (stereo not drawn) was -23.9%.

In the case of `Clc1ccc(OCc2nnc(SCc3nc4ccccc4[nH]3)n2Cc2ccco2)cc1`, the “hERG current change (%, negative = inhibition) at 10uM” value stood at -36%.

Regarding `CCOc1ccc(-c2cc(C(=O)N/N=C(\C)c3cccnc3)c3ccccc3n2)cc1`, the “hERG current change (%, negative = inhibition) at 10uM” value was determined as 10.6%. The value for `COc1ccc(CCN(C)Cc2ccc(F)cc2F)cc1OC` was -0.788%.

Consider `CCN1CCCC(NC(=O)c2cc([N+](=O)[O-])ccc2OC)C1.Cl.O` (stereo not drawn), for which the “hERG current change (%, negative = inhibition) at 10uM” value is -11.8%. The value for `COc1ccc(CN(C(=O)c2nsc(Cl)c2Cl)C(C(=O)NC2CCCC2)c2ccc(C)cc2)cc1` (stereo not drawn) was -12.4%; that for `Cc1c(CCOC(=O)c2cc([N+](=O)[O-])cc([N+](=O)[O-])c2)sc[n+]1CC(=O)c1ccccc1.[Cl-]` was 5.96%. The value for `Cc1ccc(CNC(=O)c2ccccc2NC(=O)CN2CC(C)OC(C)C2)cc1` (stereo not drawn) was -13.2%; that for `Cc1ccc(C(OCC(O)CNC(CO)C(O)c2ccc([N+](=O)[O-])cc2)c2ccccc2)cc1` (stereo not drawn) was -22.4%. Next, `Cn1c(CNC(=O)c2ccco2)nnc1SCC(=O)c1ccccc1`: 10.6%; `COCCNC(=S)N(Cc1cccnc1)Cc1ccc(OC)c(OC)c1.O=C(O)C(=O)O`: 9.52%.

As to `Cc1ccc2nc(-c3cccnc3)cc(C(=O)N3CCN(c4ccc([N+](=O)[O-])cc4)CC3)c2c1`, the “hERG current change (%, negative = inhibition) at 10uM” value is given as -68.2%. The value for `COc1ccc(C(CNC(=O)c2cc3c(s2)CCCC3)N2CCOCC2)cc1` (stereo not drawn) was -23.5%. The value for `O=C(CN1CCOCC1)N1CCN(c2nnc(-c3ccccc3)c3ccccc23)CC1` was 7.35%. Next, `CCc1ccc(NC(=O)NCC2CCN(c3ccc(OC)cc3)C2)cc1` (stereo not drawn): -6.79%; `O=C(O)C1C(=O)NCC1c1ccccc1` (stereo not drawn): 10.6%. Regarding `CC1CCCCN1C(=S)Nc1ccc(OC(F)F)cc1` (stereo not drawn), the “hERG current change (%, negative = inhibition) at 10uM” value was -40.1%. Next, `O=C(Nc1cc(Cl)ccc1O)C1CC(c2ccccc2Cl)=NO1` (stereo not drawn): 20.3%; `CCCN1CCN(C(=O)C2CCCN(c3ncnc4c3nc3n4CCCCC3)C2)CC1` (stereo not drawn): -1.04%; `O=C(NCc1ccccc1)c1ccc(C2SCC(=O)N2Cc2ccccc2)cc1` (stereo not drawn): -12.6%. On to `CC(=O)Nc1ccc(S(=O)(=O)N2CCN(CCCOc3ccccc3Cl)CC2)cc1`, for which the “hERG current change (%, negative = inhibition) at 10uM” value was -49.6%. The value for `CCOC(=O)N1CCN(C(=O)CN(c2cccc(C(F)(F)F)c2)S(C)(=O)=O)CC1` was -51.1%; that for `O=c1[nH]c(CSc2nnc(-c3ccncc3)n2Cc2ccco2)nc2ccccc12` was -58.2%. Turning to `CCOc1cc(CNCCc2ccc(S(N)(=O)=O)cc2)ccc1OCc1ccc(Cl)cc1.Cl`, the “hERG current change (%, negative = inhibition) at 10uM” value was -18.5%. Next, `N#C/C(=C\c1ccc(-c2ccc(C(=O)O)cc2)o1)C(=O)Nc1ccc(F)cc1`: 25.6%; `COC(=O)c1ccccc1NC(=O)c1cnn2cccnc12`: 13%; `CC1Cc2ccccc2N1S(=O)(=O)c1cccc(C(=O)NC2CC2)c1` (stereo not drawn): -40%.

Turning to `C#Cc1ccc(CN2CCCC(C(=O)Nc3ccccc3Oc3cccnc3)C2)cc1` (stereo not drawn), the “hERG current change (%, negative = inhibition) at 10uM” value was -58.5%. The value for `Cc1ccc(NC(=S)N/N=C/c2ccc([N+](=O)[O-])s2)cc1` was -3.04%; that for `Fc1ccc(Cn2nnnc2C(c2cccs2)N2CCN(C3CCCCC3)CC2)cc1` (stereo not drawn) was -66.4%; that for `Cc1cc(NN)nc(Cc2ccccc2)n1` was 10.2%.

On to `CS(=O)(=O)c1ccc(Cl)c(NC(=O)c2cccc(-n3cnnn3)c2)c1`, for which the “hERG current change (%, negative = inhibition) at 10uM” value is on record as -65.6%. Next, `COc1ccc(N(C(C)C(=O)N/N=C/c2cc(Br)c(C)o2)S(C)(=O)=O)cc1` (stereo not drawn): -54%; `COCc1c(C(=O)N2CCN(CCOc3ccccc3)CC2)oc2ccccc12`: -63.5%; `CN(Cc1cccs1)C(=O)c1cccc(S(=O)(=O)N2CCCCCC2)c1`: -59.9%.

For `COc1cc(OC)cc(-c2nnc(SCc3cccc(C(=O)O)c3)o2)c1`, the “hERG current change (%, negative = inhibition) at 10uM” value was determined as 8.29%.

As to `COc1ccc(NC(=O)CSC2=NC(=O)CC(C)=N2)cc1`, the “hERG current change (%, negative = inhibition) at 10uM” value is given as 15.1%. With `O=C(NC1CC2CCCC(C1)N2C(=O)NC1CCCCC1)c1ccc(F)cc1` (stereo not drawn), the “hERG current change (%, negative = inhibition) at 10uM” value is 4.98%. The value for `Cc1cc(C)n(-c2cccc(CN3CCC(CO)(Cc4ccccc4)CC3)c2)n1` was -58.1%. The value for `COc1ccc(CCNc2nc(C)cc(C)n2)cc1OC.Cl` was 17.4%; that for `CCc1c(C)c(C#N)c2nc3ccccc3n2c1Nc1c(C)n(C)n(-c2ccccc2)c1=O` was -5.49%; that for `Cc1nc(C)c(C(=O)Nc2cccc(C)c2C)o1` was -0.939%. Regarding `COC(=O)c1c(N(S(C)(=O)=O)S(C)(=O)=O)sc2c1CCN(c1ncc(C(F)(F)F)cc1Cl)C2`, the “hERG current change (%, negative = inhibition) at 10uM” value was 13%. The value for `Cc1cc(C(F)(F)F)nn1CC(=O)Nc1ccc2c(c1)OCO2` was -2.91%; that for `Nc1cc(-c2cccc(Br)c2)nn1Cc1ccccc1` was -17.2%; that for `C=CCSc1nc(N(CC)CC)c2sccc2n1` was -12.4%.

For `CCn1nc(C)c(Br)c1-c1nc(-c2cccc(C)c2)no1`, the “hERG current change (%, negative = inhibition) at 10uM” value is listed as 19.1%. The value for `CNS(=O)(=O)c1ccc(Oc2ccc(S(=O)(=O)NC)cc2)cc1` was 13.2%.

The values are drawn from publication PMC4336329 (PLoS ONE, 2015).
